The panel holds about 79,000 compounds, 15% with a hit somewhere; the sample as a whole holds those more often. Activity calls are given as the source filed them. Cut-off read from the data, not from the text of the source: active = growth inhibition above about 70%; inactive = the rest.
Assay: NCI Yeast Anticancer Drug Screen. Data for the mlh1 strain (AID 171);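 note: 0% = growth of vehicle-treated control cultures of the same strain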
Conditions: S. cerevisiae mlh1 strain growth inhibition, hits give high values
Experimental: Growth inhibition of yeast strains with defined genetic alterations is measured as a screen for potential anti-cancer activity. Selected strains with alterations in DNA damage repair or cell cycle control were exposed to compounds and growth inhibition was measured relative to vehicle treated controls. The strain used in this assay is mlh1

Measured: growth inhibition

CN(N=O)N1C(=O)SCC(c2ccccc2)(c2ccccc2)C1=O
inactive: at 1.2 µM 3% | at 3.7 µM -1% | at 11.0 µM 1% | at 33.0 µM 2% | at 100.0 µM -8%

CCOc1ccc2c(c1)c(CC(=O)O)cn2C
inactive: at 1.2 µM 5% | at 3.7 µM -4% | at 11.0 µM 13% | at 33.0 µM 42%
active: at 100.0 µM 75%

CCC(=O)OCCn1c2nc(=O)[nH]c(=O)c-2nc2cc(C)c(C)cc21
inactive: at 1.2 µM -11% | at 3.7 µM -6% | at 11.0 µM -5% | at 33.0 µM 65%
active: at 100.0 µM 86%

O=C(O)C1OC1(c1cccc(Cl)c1)c1ccccc1Cl (stereo not given)
inactive: at 1.2 µM -26% | at 3.7 µM -25% | at 11.0 µM -10% | at 33.0 µM 37%
active: at 100.0 µM 90%

O=[N+]([O-])c1ccc2c(c1)C(N1CCN(CCO)CC1)Cc1ccc(F)cc1S2 (stereo not given)
inactive: at 1.2 µM -3% | at 3.7 µM -3% | at 11.0 µM -2% | at 33.0 µM -3% | at 100.0 µM 35%

CC[n+]1ccc2c(C)c3[nH]c4ccc(O)cc4c3c(C)c2c1
inactive: at 1.2 µM 0% | at 3.7 µM -16% | at 11.0 µM -18% | at 33.0 µM -4% | at 100.0 µM 10%

S=C(N/N=C/c1ccccn1)Nc1ccc(Cl)cc1
inactive: at 1.2 µM -5% | at 3.7 µM -9% | at 11.0 µM -5% | at 33.0 µM 12% | at 100.0 µM 51%

NC1=NS(=O)(=O)N=C(N)C1=Cc1ccc([N+](=O)[O-])o1
active: at 100.0 µM 98%
inactive: at 1.2 µM -7% | at 3.7 µM -6% | at 11.0 µM 2% | at 33.0 µM 33%

— PubChem BioAssay (NCI)
